Molecules are shown by their SMILES. Inconclusive results are not listed. Calls of active or inactive are those of the source. Unless noted, the call rests on the fitted dose curve.

Experiment [1] concerns the target Glucocorticoid receptor (Homo sapiens) (UniProt P04150). Put plainly: qHTS assay for small molecule antagonists of glucocorticoid receptor signaling (AID 588533; active means well fitted inhibition curve with a large enough effect in the signal ratio, with a control signal flat, not every such curve was filed as active; the % refers to the signal ratio; further: on the % scale 0 is the no-effect control and ±100 the full control effect). The procedure, abridged: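 Antagonist-mode qHTS: compound titrations added to GRE-bla HeLa cells, then dexamethasone 2 nM final; 18 h, 37 C. CCF4 FRET fluorescence normalized to dexamethasone and DMSO; IC50 from Hill fit.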

The nature of experiment [2]: qHTS assay for small molecule antagonists of peroxisome proliferator-activated receptor delta signaling (AID 588535; active means well fitted inhibition curve with a large enough effect in the signal ratio, with a control signal flat, not every such curve was filed as active; the % refers to the signal ratio;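 on max response: cells co-treated with a PPAR-delta agonist as stimulator during compound exposure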). The note with it: HEK293T PPARd-UAS-bla, beta-lactamase FRET ratio, 18 h; 460 nm channel. The procedure, abridged:
(§1)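 Beta-lactamase reporter read-out (405 nm excitation, 460/530 nm emission) after CCF4 loading for 2 hrs at RT. HEK293T PPAR-delta-UAS-bla cells, 2% charcoal/dextran FBS, compounds for 18 hrs at 37 C. Hill fit gave IC50 and efficacy.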

Experiment [3] addresses Peroxisome proliferator-activated receptor delta (Homo sapiens) (UniProt Q03181). Described as above. The gist of the method: as §1
The target of experiment [4] is Peroxisome proliferator-activated receptor gamma (Homo sapiens) (UniProt P37231). Put plainly: qHTS assay for small molecule agonists of peroxisome proliferator-activated receptor gamma signaling (AID 588536; active means well fitted curve in the direction sought with a large enough effect in the signal ratio, with a control signal flat, not every such curve was filed as active; the % refers to the signal ratio;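 further: 0% = DMSO basal wells and 100% = rosiglitazone at 2 µM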). The gist of the method:
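Beta-lactamase reporter read-out: CCF4 fluorescence (ex 405, em 460/530 nm) after 2 h at RT. HEK293 GeneBLAzer cells were treated for 16 h at 37 C. Hill fits gave EC50 and efficacy versus 2 uM rosiglitazone (100%) and DMSO (0%).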

For experiment [5] the target is unchanged. Put plainly: qHTS assay for small molecule antagonists of peroxisome proliferator-activated receptor gamma signaling (AID 588537; active means well fitted inhibition curve with a large enough effect in the signal ratio, with a control signal flat, not every such curve was filed as active; the % refers to the signal ratio;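 further: reporter cells co-stimulated with 50 nM rosiglitazone agonist during compound treatment; % of control where 0% means no effect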). The procedure, abridged:
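Read-out: CCF4 fluorescence (ex 405, em 460/530 nm) after 2 h at RT. Cells were HEK293 carrying a UAS-bla reporter and treated 16 h at 37 C with compound plus rosiglitazone (50 nM final). Normalized to rosiglitazone and DMSO.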

The target in experiment [6] is Vitamin D3 receptor (Homo sapiens) (UniProt P11473). Put plainly: qHTS assay for small molecule antagonists of vitamin D receptor signaling (AID 588541).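 Further: receptor activated by calcitriol during compound treatment; series mostly up to about 77 µM; on the % scale 0 is the no-effect control and ±100 the full control effect.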 The gist of the method: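 VDR-UAS-bla HEK293T cells in 2% charcoal-stripped FBS were stimulated with 1-alpha,25-dihydroxyvitamin D3 (3 nM final) plus compound for 16 h at 37 C. The beta-lactamase CCF4 readout was normalized to 50 nM agonist and DMSO, and Hill fits gave IC50.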

The target is the same in experiment [7]. Briefly: qHTS assay for small molecule agonists of vitamin D receptor signaling (AID 588543).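 Further: 0% = DMSO basal and 100% = reference agonist control.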 The gist of the method: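 Measured: β-lactamase reporter activity (CCF4, 405 nm excitation, 460/530 nm emission) in HEK293T VDR-UAS-bla cells after 16 h compound exposure at 37 °C. Normalization against 50 nM 1α,25-dihydroxyvitamin D3 and DMSO; Hill-fit EC50.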
Experiment [8] in a line: qHTS assay for small molecule agonists of retinoid X receptor alpha signaling (AID 588544).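 On activation: 0% = DMSO basal wells and 100% = reference agonist.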 The note with it: HEK293T RXRa-UAS-bla, beta-lactamase reporter, 18 h; 530 nm emission.
Experiment [9] has as its target Retinoic acid receptor RXR-alpha (Homo sapiens) (UniProt P19793). The experiment is described as above.
The target in experiment [10] is Thyroid hormone receptor beta (Homo sapiens) (UniProt P10828). Put plainly: qHTS assay for small molecule agonists of thyroid hormone receptor beta signaling (AID 588545).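 Further: 0% = DMSO only and 100% = 10 nM T3.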 The procedure, abridged:
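Compounds were tested as agonists in TR-UAS-bla-GripTite HEK 293 cells. After 18 hrs at 37 C, CCF4 substrate was added and fluorescence read after 2 hrs at room temperature.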

Experiment [11] in a line: qHTS assay for small molecule antagonists of retinoid X receptor alpha signaling (AID 588546; active means well fitted inhibition curve with a large enough effect in the signal ratio, with a control signal flat, not every such curve was filed as active; the % refers to the signal ratio;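 further: cells stimulated with 9-cis-retinoic acid as agonist; on the % scale 0 is the no-effect control and ±100 the full control effect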). The note with it: HEK293T RXRa-UAS-bla, beta-lactamase ratio, antagonist mode; measured here: W530 green channel, cytotoxicity proxy. The procedure, abridged: (§2)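 Beta-lactamase reporter inhibition, read as CCF4 fluorescence ratio (ex 405, em 460/530 nm) after 2 h at RT. HEK293T UAS-bla cells, 2500/well, were stimulated with 9-cis-RA at 500 or 100 nM final alongside test compound for 18 h at 37 C.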

Experiment [12] concerns the target Thyroid hormone receptor beta (Homo sapiens) (UniProt P10828). Briefly: qHTS assay for small molecule antagonists of thyroid hormone receptor beta signaling (AID 588547; active means well fitted inhibition curve with a large enough effect in the signal ratio, with a control signal flat, not every such curve was filed as active; the % refers to the signal ratio). Conditions: TR-UAS-bla HEK293, beta-lactamase ratio, antagonist mode, 18 h. The gist of the method: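 TR-UAS-bla GripTite HEK293 cells in 2% charcoal/dextran FBS medium; compounds 0.59 nM to 92 uM with T3 at 0.4nM final, 18 h at 37 C. Beta-lactamase read by CCF4 fluorescence (460/530 nm); Hill fits gave IC50 and efficacy.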

Experiment [13] concerns the target Voltage-gated inwardly rectifying potassium channel KCNH2 (Homo sapiens) (UniProt Q12809). Briefly: qHTS Assay for Small Molecule Inhibitors of the Human hERG Channel Activity (AID 588834; active means well fitted inhibition curve with a large enough effect;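 further: top concentration of the series differs between compounds; on the % scale 0 is the no-effect control and ±100 the full control effect; lower thallium flux fluorescence means stronger hERG block; nearly all actives have a fitted effect of over 50% in size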). The gist of the method:
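Homogeneous FluxOR thallium flux assay using hERG-expressing U2OS cells (BacMam). Compound treatment about 10 minutes preceded stimulation; reduced fluorescence taken as channel block.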

The target in experiment [14] is Glucocorticoid receptor (Homo sapiens) (UniProt P04150). Briefly: qHTS assay for small molecule agonists of glucocorticoid receptor signaling (AID 588532; active means well fitted curve in the direction sought with a large enough effect in the signal ratio, with a control signal flat; the % refers to the signal ratio;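 further: 100% = dexamethasone at 0.1 µM and 0% = DMSO only wells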). Conditions: HeLa MMTV-bla, beta-lactamase ratio, agonist, 18 h; stronger effect = higher value; percent of dexamethasone control, DMSO zero. The procedure, abridged: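 Cells were plated and rested 3-5 h at 37 C, compounds were added in titration and incubated 18 h, then CCF4 substrate was loaded for 2 h at RT before reading blue/green fluorescence. EC50 came from Hill-equation fitting.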

Experiment [15] concerns the target Retinoic acid receptor RXR-alpha (Homo sapiens) (UniProt P19793). Briefly: qHTS assay for small molecule antagonists of retinoid X receptor alpha signaling (AID 588546).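 Further: cells stimulated with 9-cis-retinoic acid as agonist; on the % scale 0 is the no-effect control and ±100 the full control effect.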 Conditions: HEK293T RXRa-UAS-bla, beta-lactamase ratio, antagonist mode. The gist of the method: as §2
Experiment [16] in a line: qHTS assay for small molecule activators of the p53 signaling pathway (AID 651743; active means well fitted activation curve with a large enough effect in the signal ratio, not every such curve was filed as active; the % refers to the signal ratio; further: series mostly up to about 92 µM; % of control where 0% means no effect). The note with it: HCT-116 p53RE-bla, beta-lactamase FRET ratio, 16 h; stronger effect = higher value. The gist of the method:
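Reporter: beta-lactamase driven by p53 response elements, stably integrated in HCT-116 cells. Cells seeded at 4,000/well, 5 h preincubation, compound (DMSO) 16 h at 37 C; B/G FRET substrate 2 h RT; fluorescence intensity read.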

A short description of experiment [17]: qHTS assay for small molecule activators of the nuclear factor-kappa B (NF-kB) signaling pathway (AID 651749; active means well fitted activation curve with a large enough effect in the signal ratio; the % refers to the signal ratio; further: series mostly up to about 77 µM; % of control where 0% means no effect). The note with it: NF-kB-bla ME-180 cells, beta-lactamase FRET ratio, 16 h; stronger effect = higher value. The gist of the method: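 NF-kB-bla ME-180 cells, 2,000/well; 23 nL compound or DMSO pinned; 16 hr, 37C/5% CO2; beta-lactamase FRET read-out.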
Experiment [18] in a line: qHTS assay for small molecule agonists of the antioxidant response element (ARE) signaling pathway (AID 651741; active means well fitted activation curve with a large enough effect in the signal ratio; the % refers to the signal ratio; further: % of control where 0% means no effect). The gist of the method: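 HepG2 ARE-bla reporter cells, 2,000/well; 5 h settle at 37 C/5% CO2; compound pin transfer (23 nL, DMSO); 16 h at 37 C; LiveBLAzer B/G FRET substrate, 2 h RT; fluorescence intensity read.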

Chain of Glucocorticoid receptor (Homo sapiens) (P04150 whole entry, looked up): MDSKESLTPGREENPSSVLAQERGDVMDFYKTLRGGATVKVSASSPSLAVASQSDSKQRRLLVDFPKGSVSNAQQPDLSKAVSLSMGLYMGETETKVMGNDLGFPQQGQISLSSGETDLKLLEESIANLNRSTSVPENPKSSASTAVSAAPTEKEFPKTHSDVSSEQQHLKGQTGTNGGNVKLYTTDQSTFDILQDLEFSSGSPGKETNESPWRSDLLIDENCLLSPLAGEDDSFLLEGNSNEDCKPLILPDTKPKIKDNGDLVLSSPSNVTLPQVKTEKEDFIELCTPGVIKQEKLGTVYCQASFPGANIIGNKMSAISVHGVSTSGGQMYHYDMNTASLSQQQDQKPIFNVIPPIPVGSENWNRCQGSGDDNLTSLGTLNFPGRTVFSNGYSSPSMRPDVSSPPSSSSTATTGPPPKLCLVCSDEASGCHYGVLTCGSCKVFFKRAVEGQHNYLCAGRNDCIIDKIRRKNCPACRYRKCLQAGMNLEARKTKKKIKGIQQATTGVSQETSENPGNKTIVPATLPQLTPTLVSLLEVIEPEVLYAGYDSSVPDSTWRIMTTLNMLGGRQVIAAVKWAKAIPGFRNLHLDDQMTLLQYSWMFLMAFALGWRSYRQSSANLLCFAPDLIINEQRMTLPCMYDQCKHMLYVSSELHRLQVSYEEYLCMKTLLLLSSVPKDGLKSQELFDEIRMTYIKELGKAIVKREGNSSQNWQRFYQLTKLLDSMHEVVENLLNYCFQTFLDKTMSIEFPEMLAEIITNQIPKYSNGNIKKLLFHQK
Chain of Peroxisome proliferator-activated receptor gamma (Homo sapiens) (P37231 whole entry, looked up): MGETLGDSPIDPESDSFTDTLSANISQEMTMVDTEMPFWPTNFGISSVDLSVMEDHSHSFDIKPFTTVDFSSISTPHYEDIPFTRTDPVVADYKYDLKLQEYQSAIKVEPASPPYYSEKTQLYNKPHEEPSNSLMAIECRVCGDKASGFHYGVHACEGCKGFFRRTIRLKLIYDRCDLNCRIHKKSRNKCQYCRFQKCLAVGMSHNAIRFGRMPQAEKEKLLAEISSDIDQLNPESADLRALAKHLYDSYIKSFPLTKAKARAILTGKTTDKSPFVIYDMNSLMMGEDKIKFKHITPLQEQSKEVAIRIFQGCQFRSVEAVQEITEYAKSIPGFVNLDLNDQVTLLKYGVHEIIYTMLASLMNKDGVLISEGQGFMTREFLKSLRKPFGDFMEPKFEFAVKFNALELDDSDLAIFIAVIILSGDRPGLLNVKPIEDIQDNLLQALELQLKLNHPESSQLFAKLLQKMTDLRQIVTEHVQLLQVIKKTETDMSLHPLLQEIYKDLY
Chain of Voltage-gated inwardly rectifying potassium channel KCNH2 (Homo sapiens) (Q12809 whole entry, looked up): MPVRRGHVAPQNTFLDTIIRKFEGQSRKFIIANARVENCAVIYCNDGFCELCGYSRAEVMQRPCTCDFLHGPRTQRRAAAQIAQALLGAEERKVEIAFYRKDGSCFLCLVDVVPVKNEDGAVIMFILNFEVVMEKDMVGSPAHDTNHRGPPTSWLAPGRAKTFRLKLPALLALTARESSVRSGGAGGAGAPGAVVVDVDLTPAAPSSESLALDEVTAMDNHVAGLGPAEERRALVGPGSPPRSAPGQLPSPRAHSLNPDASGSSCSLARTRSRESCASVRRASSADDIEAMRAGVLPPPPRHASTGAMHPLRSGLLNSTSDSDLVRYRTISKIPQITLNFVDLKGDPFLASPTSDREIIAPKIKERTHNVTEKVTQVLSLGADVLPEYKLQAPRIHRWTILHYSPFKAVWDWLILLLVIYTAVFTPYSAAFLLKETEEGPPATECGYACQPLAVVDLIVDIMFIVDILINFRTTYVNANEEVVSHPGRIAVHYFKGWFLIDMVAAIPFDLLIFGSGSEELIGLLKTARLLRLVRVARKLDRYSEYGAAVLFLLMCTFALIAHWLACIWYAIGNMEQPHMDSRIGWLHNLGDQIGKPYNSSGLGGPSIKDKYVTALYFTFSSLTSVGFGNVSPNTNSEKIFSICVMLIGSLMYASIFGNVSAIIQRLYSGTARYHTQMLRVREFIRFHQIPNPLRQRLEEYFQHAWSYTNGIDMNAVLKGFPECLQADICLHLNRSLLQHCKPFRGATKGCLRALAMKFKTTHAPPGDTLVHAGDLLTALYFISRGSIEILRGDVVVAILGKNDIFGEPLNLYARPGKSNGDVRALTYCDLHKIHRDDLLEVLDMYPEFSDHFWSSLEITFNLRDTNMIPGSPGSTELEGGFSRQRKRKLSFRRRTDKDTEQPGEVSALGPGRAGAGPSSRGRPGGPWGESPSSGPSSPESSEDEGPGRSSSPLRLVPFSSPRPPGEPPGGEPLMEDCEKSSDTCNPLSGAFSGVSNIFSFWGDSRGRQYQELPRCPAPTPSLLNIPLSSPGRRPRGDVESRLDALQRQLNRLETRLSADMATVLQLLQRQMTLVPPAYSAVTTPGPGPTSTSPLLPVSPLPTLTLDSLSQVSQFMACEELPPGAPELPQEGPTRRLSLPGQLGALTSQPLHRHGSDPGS
Chain of Peroxisome proliferator-activated receptor delta (Homo sapiens) (Q03181 whole entry, looked up): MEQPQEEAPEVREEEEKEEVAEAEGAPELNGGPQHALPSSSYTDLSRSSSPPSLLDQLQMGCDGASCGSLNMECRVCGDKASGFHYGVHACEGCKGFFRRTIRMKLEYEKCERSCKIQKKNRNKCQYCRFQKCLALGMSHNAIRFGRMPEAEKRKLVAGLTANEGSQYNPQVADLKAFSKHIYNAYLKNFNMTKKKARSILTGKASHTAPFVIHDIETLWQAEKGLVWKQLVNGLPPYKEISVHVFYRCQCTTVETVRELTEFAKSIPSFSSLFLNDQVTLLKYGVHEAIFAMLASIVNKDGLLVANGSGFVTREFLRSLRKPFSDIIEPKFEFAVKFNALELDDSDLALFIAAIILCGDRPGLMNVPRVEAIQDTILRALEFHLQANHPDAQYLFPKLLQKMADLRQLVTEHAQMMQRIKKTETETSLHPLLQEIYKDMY
Chain of Vitamin D3 receptor (Homo sapiens) (P11473 whole entry, looked up): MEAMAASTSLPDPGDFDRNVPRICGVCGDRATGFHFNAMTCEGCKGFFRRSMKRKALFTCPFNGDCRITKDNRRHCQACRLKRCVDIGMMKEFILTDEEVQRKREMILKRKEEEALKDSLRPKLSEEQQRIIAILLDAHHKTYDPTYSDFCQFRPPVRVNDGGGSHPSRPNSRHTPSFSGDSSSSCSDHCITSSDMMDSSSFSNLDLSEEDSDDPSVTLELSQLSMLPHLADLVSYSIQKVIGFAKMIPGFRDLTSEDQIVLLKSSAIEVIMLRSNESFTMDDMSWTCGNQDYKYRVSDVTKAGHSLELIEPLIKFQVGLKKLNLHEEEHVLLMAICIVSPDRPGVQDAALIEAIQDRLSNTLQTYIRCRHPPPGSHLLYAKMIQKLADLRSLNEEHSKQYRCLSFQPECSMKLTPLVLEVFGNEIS
Chain of Retinoic acid receptor RXR-alpha (Homo sapiens) (P19793 whole entry, looked up): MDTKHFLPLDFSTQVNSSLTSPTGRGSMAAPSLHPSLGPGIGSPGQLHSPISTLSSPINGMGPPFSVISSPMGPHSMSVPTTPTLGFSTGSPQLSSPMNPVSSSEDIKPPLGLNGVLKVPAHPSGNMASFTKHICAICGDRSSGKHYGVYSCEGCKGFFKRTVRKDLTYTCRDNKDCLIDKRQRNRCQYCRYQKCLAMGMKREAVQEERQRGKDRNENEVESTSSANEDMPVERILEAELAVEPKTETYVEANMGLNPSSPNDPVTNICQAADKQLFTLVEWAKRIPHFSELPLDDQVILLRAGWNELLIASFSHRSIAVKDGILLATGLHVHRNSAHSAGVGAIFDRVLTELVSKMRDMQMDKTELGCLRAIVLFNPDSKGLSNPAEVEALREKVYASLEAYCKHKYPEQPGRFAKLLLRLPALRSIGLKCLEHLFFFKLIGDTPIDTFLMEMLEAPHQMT
Chain of Thyroid hormone receptor beta (Homo sapiens) (P10828 whole entry, looked up): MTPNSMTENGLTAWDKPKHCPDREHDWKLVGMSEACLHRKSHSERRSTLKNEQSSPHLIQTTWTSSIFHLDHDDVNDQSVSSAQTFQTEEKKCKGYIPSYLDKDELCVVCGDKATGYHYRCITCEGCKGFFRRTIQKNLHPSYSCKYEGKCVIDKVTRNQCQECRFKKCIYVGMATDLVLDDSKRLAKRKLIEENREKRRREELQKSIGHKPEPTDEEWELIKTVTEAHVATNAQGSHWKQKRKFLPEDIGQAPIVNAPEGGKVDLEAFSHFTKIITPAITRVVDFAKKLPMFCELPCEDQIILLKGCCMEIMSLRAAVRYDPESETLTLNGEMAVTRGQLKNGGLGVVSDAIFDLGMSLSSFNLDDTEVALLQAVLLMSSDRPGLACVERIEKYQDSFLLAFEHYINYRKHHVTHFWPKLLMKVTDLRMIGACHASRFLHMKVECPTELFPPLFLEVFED

On to `Cc1cccc(C)c1`, for which the compound was classed as inactive in [1], in experiment [4], in experiment [5], in experiment [6], in [7] and in experiment [9]. In [10], the compound was classed as inactive. Moreover, the figures for the max response in experiment [2], in [8] and in [11] were -14.1%, -8.44% and -8.63%, respectively. Also, the Potency result in experiment [3] and in [13] was “inactive” throughout. Also, the activity change % (negative = inhibition) in experiment [12] was 21.6% (inactive).
Take `CC=C(Cl)Cl`: the activation in experiment [14] was -2.89% (inactive); in [16], -2.14% (inactive); in experiment [17], -0.14% (inactive). Moreover, the max response in [2] is 24.9%; in [8] it was -16.9%; in experiment [11], -7.38%; in experiment [15], -5.31% (inactive). Moreover, the compound was called inactive in experiment [4], in experiment [5], in experiment [6], in experiment [7] and in [10]. In addition, in experiment [12], the activity change % (negative = inhibition) is -14.6% (inactive).
Regarding `CC(N)CN` (stereo not drawn), the call in experiment [1], in experiment [4], in experiment [6], in experiment [7], in experiment [9] and in experiment [10] was inactive. The max response in experiment [2] is 4.9%; in [8], -2.32%; in [11] it was -2.44%; in [15], 12.6% (inactive). The Potency result in experiment [3], in experiment [13] and in experiment [18] was “inactive” each time. Further, the activity change % (negative = inhibition) in [12] is -4.82% (inactive). Further, the activation was -0.238% (inactive) in [16] and 0.0382% (inactive) in [17].
In the case of `CC1(N)CCC(C(C)(C)N)CC1` (stereo not drawn), the activation in experiment [14] is 7.57% (inactive); in experiment [16], 0.302% (inactive); in experiment [17], -1.08% (inactive). The outcome in experiment [4], in experiment [6], in [7], in experiment [9] and in [10] was inactive. The values for the max response in experiment [8] and in experiment [11] were -6.34% and 4.37%, respectively. Moreover, the activity change % (negative = inhibition) in experiment [12] is -1.11% (inactive). Moreover, the Potency result in [13] and in [18] was “inactive” in each case.
Turning to `CC(=O)Nc1ccc(C)cc1`, the activation in [14] is 8.72% (inactive); in experiment [16], -3.2% (inactive); in [17] it was 1.33% (inactive). The max response in experiment [2] was -10.7%; in [8], -6.19%; in experiment [11], -3.72%; in experiment [15], 5.73% (inactive). Also, the Potency result in experiment [3], in experiment [13] and in [18] was “inactive” in each case. The call in experiment [4], in experiment [6], in [7], in experiment [9] and in [10] was inactive. Further, the activity change % (negative = inhibition) in [12] was 8.42% (inactive).
For the compound `CCCC=O`, the activation in experiment [14] is -2.2% (inactive); in experiment [16], -2.76% (inactive); in experiment [17] it was -4.7% (inactive). For the same compound, the max response in experiment [2] was 10.5%; in [8], -4.54%; in experiment [11], 6.82%; in [15], 14.7% (inactive). Besides, the Potency result in experiment [3] and in [13] was “inactive” each time. Also, the compound was classed as inactive in [4], in [6], in [7] and in [9]. Besides, the activity change % (negative = inhibition) in experiment [12] was -7% (inactive).
For the compound `COc1ccc(N)c(OC)c1`, the activation in experiment [14] is 4.84% (inactive); in experiment [16], 1.84% (inactive). Moreover, the result in experiment [4], in [5], in [6], in experiment [7], in [9] and in experiment [10] was inactive. Also, the max response in experiment [8] was -3.88%; in [11], -0.758%; in experiment [15], -1.72% (inactive). Moreover, in [12], the activity change % (negative = inhibition) was -1.14% (inactive). The Potency entry in [13] is “inactive”.

These data come from PubChem BioAssay (NCATS).
